ELG1 repair inh: blocks ELG1-dependent DNA repair in HEK293T cells. HEK293T ELG1-luciferase reporter, luminescence, 16 h; DNA damage induced by 5-fluorouridine. Potency, µM (top dose mostly 46.1 µM), for inactives: at the highest dose activity change, negative = inhibition, hits mostly inhibitors. 330,000 compounds, 2.3% hits; also: potency is read from the fitted curve at half-maximal effect; % is scaled to controls: 0 for no effect and ±100 for the full control effect; nearly all actives have a fitted effect of over 55% in size
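DMSO vehicle served as the neutral condition. Each well held 2,000 cells given 5-fluorouridine plus compound; after 16 hr at 37 °C/5% CO2, ONE-Glo was added and luciferase measured 30 min later.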
Giardia killer: kills Giardia lamblia. Giardia lamblia trophozoite viability. activity change, % at 7.66 µM, hits read low. 340,000 compounds, 0.15% hits. AID 540267; in the data active = activity change below about -80%; inconclusive = between about -30% and that limit;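 also: parasites exposed to compound for two days anaerobically before the ATP read; % is scaled to controls: 0 for no effect and ±100 for the full control effect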
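Luminescent ATP signal served as the viability read-out, measured 15-30 min after adding ATP detection reagent to trophozoites that had been incubated with compounds for 48 hrs at 37 deg C anaerobically at 100 cells/well.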
BRCA1 expr up: increases BRCA1 expression. MCF7-BRCA1-FFLuc reporter, luminescence, 48 h; response scale: scaled: vehicle 0%, 10 µM genistein 100%. Potency, µM (titrated, usually from 46.1 µM), without a hit: at the highest dose activation, actives largely listed as activators. 380,000 compounds, 1.1% hits. AID 624202; also: potency is read from the fitted curve at half-maximal effect; nearly all actives have a fitted effect of over 80% in size
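MCF7-BRCA1-FFLuc cells, 2000/well in phenol-red-free MEM, attached 2 h then treated 48 h at 37 C. Luciferase luminescence read 15 min after reagent; normalized to genistein maximum activation (10microM) and DMSO, concentration-response fitted.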
RORgamma inh: ROR gamma (mouse) transcription inhibition. P51450. Drosophila S2 Gal4-RORgamma UAS-luciferase reporter, 20 h. Potency, µM (top dose mostly 53.6 µM), for inactives: at the top dose activity change, negative = inhibition, usual class: inhibitors. 310,000 compounds, 5.4% hits. AID 2551; also: potency is read from the fitted curve at half-maximal effect; % is scaled to controls: 0 for no effect and ±100 for the full control effect; nearly all actives have a fitted effect of over 60% in size
Target sequence (P51450 whole entry, looked up, the tested form may be a part): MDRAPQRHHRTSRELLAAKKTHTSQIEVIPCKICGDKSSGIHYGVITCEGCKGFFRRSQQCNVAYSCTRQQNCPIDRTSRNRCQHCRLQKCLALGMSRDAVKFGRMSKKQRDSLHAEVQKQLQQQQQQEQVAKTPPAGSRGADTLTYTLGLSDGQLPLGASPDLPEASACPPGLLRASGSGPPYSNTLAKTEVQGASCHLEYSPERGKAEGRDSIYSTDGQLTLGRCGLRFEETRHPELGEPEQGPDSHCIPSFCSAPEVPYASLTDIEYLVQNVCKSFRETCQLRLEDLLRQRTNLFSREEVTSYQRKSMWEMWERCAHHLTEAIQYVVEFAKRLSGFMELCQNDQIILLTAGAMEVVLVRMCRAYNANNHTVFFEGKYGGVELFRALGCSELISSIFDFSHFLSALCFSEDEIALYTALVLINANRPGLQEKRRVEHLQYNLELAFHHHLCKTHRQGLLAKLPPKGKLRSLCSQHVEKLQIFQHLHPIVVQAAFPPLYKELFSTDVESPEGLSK
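Luminescence from a UAS-regulated Photinus luciferase reporter in stably transfected Drosophila Schneider cells is measured; decreased signal marks ROR gamma inhibition. Fusion expression is induced by 700 uM copper sulfate for 20 hr.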
p53 reactivator: re-activators of mutant p53; H1299 p53-A138V BP100-luciferase reporter, luminescence, 24 h; Potency, µM (doses to about 92.2 µM), for the others: at the top dose activity change, positive = activation, most hits filed as activators; 320,000 compounds, 0.063% hits; AID 504706; also: potency is read from the fitted curve at half-maximal effect; % of control where 0% means no effect; nearly all actives have a fitted effect of over 45% in size
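p53-null H1299 cells stably carrying temperature-sensitive p53-A138V and a BP100-luciferase reporter were pinned with compounds (4-point, 1:5 series) and held 24 hrs at 37 deg C. Luminescence was read 10 min after detection reagent.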
VP16 counter: inhibits Gal4-VP16 luciferase reporter, ROR gamma counter-screen. Drosophila S2 Gal4-VP16 UAS-luciferase, luminescence, 20 h. Potency, µM (titrated, usually from 53.6 µM), for the others: at the top dose activity, negative = inhibition, hits mostly inhibitors. 310,000 compounds, 3.5% hits;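 also: Gal4-VP16 expression switched on by copper sulfate through the metallothionein promoter; potency is read from the fitted curve at half-maximal effect; % is scaled to controls: 0 for no effect and ±100 for the full control effect; nearly all actives have a fitted effect of over 50% in size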
Numbers without * were called inactive; ? = inconclusive; · = not tested or not shown; [ ] = remark or other dose. Only some compounds are listed: those with a hit (about 7.6% of all), similar ones and a draw of the others. Unless noted, calls follow the shape of the dose curve; as a rule, active = well fitted curve in the direction sought with a large enough effect; inconclusive = small, poorly fitted or top-dose-only effect, or another doubt; inactive = no such curve, though single readings can be large; an effect the other way counts as inactive or inconclusive.

SMILES | ELG1 repair inh | Giardia killer | BRCA1 expr up | RORgamma inh | p53 reactivator | VP16 counter
CC(C)(C)C(=O)Cn1ncc(N2CCOCC2)c(Br)c1=O | ? | -2 | 33% | 2% | 16% | 4%
COc1ccc(-c2noc(CN(C(=O)c3ccc(C)cc3C)C(C)C)n2)cc1 | · | · | -31% | · | · | ·
C=CCOC(=O)C1=C(C)NC(SCC(=O)N(CC)CC)=C(C#N)C1c1ccco1 (stereo not drawn) | 8.2µM* | 7 | -21% | -3%[0.365 µM] | -19% | ·
CCOc1ccc(-c2ccc(SC)nn2)cc1 | ? | -87* | ? | ? | -3% | ?
O=C(NC(=S)N1CCN(C/C=C/c2ccccc2)CC1)c1ccc(F)cc1 | 10µM* | -1 | -50% | 0.28µM* | -1% | 0.63µM*
C=CCNc1nc(Cl)nc(Nc2ccc(OC)cc2OC)n1 | 6% | 18 | -16% | -2% | -3% | -9%
Cn1c(=O)c2c(nc(Oc3cccc(O)c3)n2C)n(C)c1=O | -18% | -8 | 7% | 7% | · | -1%
CC(NCc1ccc(OCc2ccc(Cl)cc2)cc1)C(O)c1ccccc1 (stereo not drawn) | 1% | -1 | -46% | 35µM* | -5% | ?
CCOC(=O)C1=NN(c2ccccc2)C2=NC(C)=C(C(=O)OC)C(c3cccs3)N12 (stereo not drawn) | · | -24 | -1%[1.84 µM] | · | · | ·
COc1ccc2c(c1)O[C@H](c1ccc3c(c1)OCO3)[C@@H](OC(=O)Nc1cc(OC)c(OC)c(OC)c1)C2=O | ? | · | · | -19% | 4% | -4%
CC(C)C(=O)NC(=S)Nc1ccccc1N1CCN(C(=O)c2ccccc2)CC1 | -1% | -20 | 0% | -21% | -1% | -8%
COc1ccc(C(=O)N/C(=C/c2cccnc2)C(=O)Nc2cccc(C(C)=O)c2)cc1OC | 5% | 25 | -10% | 1% | -3% | -8%
CCCn1nc(C(=O)NCC2COc3ccccc3O2)c2ccccc2c1=O (stereo not drawn) | 21µM* | -19 | -27% | · | -7% | ·
Nc1nc2c(ncn2C2OC(CO)CC2O)c(=O)[nH]1 (stereo not drawn) | · | · | · | 20µM* | · | ?
C(=N\Nc1nc(N2CCCC2)nc(N2CCCC2)n1)/c1ccccc1OCc1ccccc1 | ? | -23 | 33% | 2.8µM* | -3% | -21%
COC(C[C@@H]1O[C@H]1C(=O)[C@@H](C)OCc1ccccc1)OC | · | -11 | 2% | · | · | ·
CCC1CCCCN1CCNC(=O)C1CCN(S(=O)(=O)c2cccc3nsnc23)CC1 (stereo not drawn) | 21% | -1 | -21% | -15% | 4% | 1%
CCOC(=O)N1CCN(C(=O)c2sc3nc(-c4ccc(F)cc4)cn3c2C)CC1 | 21µM* | 16 | -8% | -11% | -2% | 3%
Cc1cc(C)n2[nH]c(=O)c(N=Nc3cccc(C(F)(F)F)c3)c2n1 | -1% | 19 | -27% | 13µM* | 0% | ?
NS(=O)(=O)c1ccc(CCNC(=O)Cc2ccc(Cl)cc2)cc1 | -14% | 3 | -1% | -35%[1.91 µM] | 2% | -1%
CCOC(=O)CN1NC2(CCCCC2)NC1=S | 12% | -15 | -5% | 16µM* | 0% | ?
COc1ccccc1C(N)=S | 0% | -1 | -2% | 16µM* | 6% | ?
CCCc1c(C)c2ccc(OCC(C)=O)cc2oc1=O | ? | -9 | 5.6µM* | 16% | ? | 3%
Cc1n[nH]c(=S)n1/N=C/c1ccc(OCc2ccc(Cl)cc2Cl)cc1 | ? | 5 | ? | 18µM* | ? | 11µM*
O=C(/C=C/c1ccc(Cl)cc1)Nc1ccc(CN2CCOCC2)cc1 | ? | -7 | -1% | 45% | -2% | -13%
SMILES | ELG1 repair inh | Giardia killer | BRCA1 expr up | RORgamma inh | p53 reactivator | VP16 counter
Cc1nc(Nc2ccc(S(N)(=O)=O)cc2)sc1-c1ccccc1 | ? | 13 | 41% | 42% | 5% | 11%
CCc1ccccc1NC(=S)NC1CC2CCCC(C1)N2Cc1cccs1 (stereo not drawn) | -2% | -19 | -6% | 11µM* | -3% | ?
CCCCCC(=O)NC(=S)NC1C2CC3CC(C2)CC1C3 (stereo not drawn) | 13% | 17 | -74% | 2.2µM* | 27% | 7.9µM*
COc1ccc(OC)c(NC(=O)COC(=O)c2c(C)noc2C)c1 | -1% | -9 | 0% | · | -5% | ·
COc1ccc(-c2n[nH]c(=S)n2-c2ccc(C)cc2C)cc1 | -21% | -4 | -11% | 2.8µM* | 4% | 5µM*
O=C(Nc1nc(-c2ccccn2)cs1)c1ccc([N+](=O)[O-])o1 | ? | ? | -72% | ? | ? | ?
O=C(NCCc1ccccc1)/C(=N\O)c1ccccc1 | ? | 11 | 1.3µM* | 11% | ? | -9%
C/C(=N\NC(=O)c1c(Cl)cnn1C)c1cccc(NC(=O)C(C)C)c1 | ? | -19 | 17% | -7% | -6% | -3%
CCOc1ccc(C(=O)Nc2nnc(SCC(=O)NCC3CCCO3)s2)cc1 (stereo not drawn) | ? | -94* | -57% | ? | 21% | 3.5µM*
C[C@@H](C(=O)NCc1ccccc1)N1C(=O)C2CC=CCC2C1=O (stereo partly drawn) | 12% | -9 | -1% | -24% | -5% | -8%
O=C(NCc1cc(C(F)(F)F)ccc1F)C1CCC(=O)N(C2CC2)C1 (stereo not drawn) | ? | 9 | -13% | 4% | 17% | -5%
CC(=O)N1CCN(C(=O)c2ccc(-c3cccc(C(F)(F)F)c3)o2)CC1 | 4% | 0 | -7% | · | -4% | ·
O=C(CSC1=Nc2ccccc2C2CC=NN12)Nc1ccc2c(c1)OCO2 (stereo not drawn) | -13% | 1 | -48% | -37% | -4% | 4%
COc1ccc(N2C(=O)[C@H]3CCC=C[C@H]3[C@@H]2c2ccccc2Br)cc1 | 13% | 3 | -19% | 18µM* | -6% | 32µM*
COc1ccc(/C=C/C(=O)NC(=S)N2CCOCC2)cc1 | ? | 15 | 75% | 4µM* | ? | ?
COc1ccc(OC)c2c(C)cc(C)nc12 | 2% | -26 | -12% | 13µM* | 0% | -1%

Screens from PubChem.
